For 13 molecules, activity change, negative = inhibition and max response results are on record in PubChem BioAssay (NCATS).

The assay in a line: qHTS Assay for Lipid Storage Modulators (AID 1519). On activity change, negative = inhibition: on the % scale 0 is the no-effect control and ±100 the full control effect. Conditions: Drosophila S3 cells, BODIPY lipid droplet/cell ratio, laser cytometry, cells loaded with oleic acid. From the text:
NIH Molecular Libraries Probe Production Centers Network [MLPCN]
NIH Chemical Genomics Center [NCGC]
Assay Submitter (PI): Beller, Mathias; Max-Planck-Institut fur Biophysikalische Chemie
NCGC Assay Overview: Storing lipids as a reservoir for energy or the anabolism of elementary metabolites is a common feature of probably all cells and is conserved from bacteria to humans. The universal cellular lipid storage organelle is the so-called lipid storage droplet (LD). Although ubiquitous, LDs share a simple structure composed of a hydrophobic core that harbors the storage lipids, which is shielded by a droplet-specific phospholipid monolayer to which proteins are attached. The current model of LD biogenesis involves an incorporation of the lipid core into the membrane leaflets of the endoplasmic reticulum (ER) followed by a subsequent budding-like maturation of a LD, which ultimately pinches off. Once released, LD volume can increase by localized lipogenesis or fusion of existing droplets. Storage lipids are re-mobilized enzymatically by lipase activity. Lipase regulation in the adipocyte is heavily studied and involves multiple components including catecholamine signaling, the LD-associated proteins Perilipin and comparative gene identification-58 (CGI-58) and at least two lipases named hormone sensitive lipase (HSL) and adipocyte triglyceride lipase (ATGL). LD regulation outside of the adipocyte is poorly understood and only few components are known. However, there is an urgent need to learn more about ectopic fat depots as mislocalized storage of lipids, for example in the liver or muscle, is an eminent health problem associated with insulin resistance or the metabolic syndrome. We developed a laser-scanning cytometer assay to enable 1,536-well screening and combined the results of the small molecules screen with an RNAi database based on lipid storage.
NCGC Assay Protocol Summary:
We dispensed 4 uL of cells at 1.25 x 10^6 cells/mL into LoBase Aurora COC 1,536-well plates (black walled, clear bottom) with a bottle-valve solenoid-based dispenser (Aurora) to obtain 5,000 cells/well. Triacsin C (Sigma-Aldrich T-4540), an inhibitor of long-chain fatty acyl CoA synthetase that blocks synthesis of triglycerides, was used as a positive control for lipid under-storage. A total of 23 nL of compound solution of different concentrations were transferred to the assay plates using a Kalypsys pin tool equipped with a 1,536-pin array containing 10-nL slotted pins (FP1S10, 0.457-mm diameter, 50.8 mm long; V&P Scientific). One microliter of oleic acid (400 uM) was added, and the plate was lidded with stainless steel rubber gasket lined lids containing pinholes. […] Fluorescence was detected by excitation of the fluorophores with a 488-nm laser on an Acumen Explorer (TTP Lab Tech). The total intensity in channel 1 (500-530 nm) reflected lipid droplet accumulation. […] The ratio of the total intensity in PMT channel 1 over total intensity of channel 3 was also calculated. Percent activity was computed relative to an internal control (100% inhibited lipid droplet deposition due to the presence of 20 uM Triacsin C), which was added to 32 wells/plate.
On the technique in general: Quantitative high-throughput screening tests each substance at several concentrations.

Where [1] appears, read: measured here: cell count channel max response.
[2] abbreviates: measured here: lipid channel max response.

Several values for one entry are separate records, joined by “and”; a condition that tells them apart may be missing. Identical values can stand only once. Inconclusive results are not listed. Activity calls are given as the source filed them. The call rests on the fitted dose curve.

For the molecule `CCN(CC)CCNC(=O)c1cc(S(C)(=O)=O)ccc1OC`, the activity change, negative = inhibition runs as follows: (at 25.7 µM (top of the series)) -2.02% (inactive); (at 57.5 µM (top of the series)) 7.41% (inactive) and 1.69% (inactive). Moreover, the max response is, setting by setting: under setting [1], -4.82% and 19.9% and -18.4%; under setting [2], -8.3% and 33.5% and -17.4%.

For `CN(C)CC/C=C1\c2ccccc2COc2ccccc21`, the activity change, negative = inhibition (at 25.7 µM (top of the series)) is 1.34% (inactive) and the activity change, negative = inhibition (at 57.5 µM (top of the series)) is 2.32% (inactive). The max response is -10.6% and 12% under setting [1]; -7.69% and 14% under setting [2].

`CCn1cc(C(=O)O)c(=O)c2cc3c(cc21)OCO3`: the activity change, negative = inhibition is -1.05% (inactive) (at 25.7 µM (top of the series)) and 2.77% (inactive) (at 57.5 µM (top of the series)). Besides, the max response under setting [1] is 12% and 70.6%; the max response under setting [2] was 10.4% and 75.7%.

`CC(C)(Oc1ccc(CCNC(=O)c2ccc(Cl)cc2)cc1)C(=O)O`: the activity change, negative = inhibition (at 25.7 µM (top of the series)) was -0.881% (inactive). Besides, the max response under setting [1] is -0.576% and the max response under setting [2] is -0.58%.

On to `COc1ccc(CN(CCN(C)C)c2ccccn2)cc1`, for which the activity change, negative = inhibition was 1.57% (inactive) (at 25.7 µM (top of the series)); 2.66% (inactive) and 4.86% (inactive) and -0.667% (inactive) (at 57.5 µM (top of the series)). Also, the max response under setting [1] was 5.42% [middle of 4 runs].

Consider `COCCOC(=O)C1=C(C)NC(C)=C(C(=O)OC(C)C)C1c1cccc([N+](=O)[O-])c1` (configuration not stated), for which, under “at 57.5 µM (top of the series)”, the activity change, negative = inhibition is 10.8% (inactive) and 3.42% (inactive). Besides, the max response is 12.3% and 59.2% under setting [1]; 26.9% and 56.5% under setting [2].

For `CCCCCN(CCCCC)C(=O)C(CCC(=O)O)NC(=O)c1ccc(Cl)c(Cl)c1` (configuration not stated), under “at 57.5 µM (top of the series)”, the activity change, negative = inhibition is 2.8% (inactive). Besides, the max response was -5.79% under setting [1] and -4.23% under setting [2].

Regarding `COCCc1ccc(OCC(O)CNC(C)C)cc1` (configuration not stated), the activity change, negative = inhibition (at 57.5 µM (top of the series)) is 2.43% (inactive). Besides, the max response under setting [1] was -17.2% and the max response under setting [2] was -15.7%.

Consider `c1ccc2c(c1)CCCC2C1=NCCN1` (configuration not stated), for which the activity change, negative = inhibition (at 57.5 µM (top of the series)) was 9.7% (inactive) and 1.83% (inactive). Moreover, the max response is 6.5% and -25.5% under setting [1]; 18.8% and -24.9% under setting [2].

As to `NCCCNCCSP(=O)(O)O`, the activity change, negative = inhibition (at 57.5 µM (top of the series)) was 2.83% (inactive). Moreover, the max response is 11.3% under setting [1] and 15.5% under setting [2].

On to `CC(C(=O)O)c1ccc(CC2CCCC2=O)cc1` (configuration not stated), for which the activity change, negative = inhibition (at 57.5 µM (top of the series)) is -1.18% (inactive). Further, the max response is, setting by setting: under setting [1], -27.7%; under setting [2], -27%.

As for `COCC(=O)O[C@]1(CCN(C)CCCc2nc3ccccc3[nH]2)CCc2cc(F)ccc2[C@@H]1C(C)C`, the activity change, negative = inhibition (at 57.5 µM (top of the series)) is -12.5% (inactive). Moreover, the max response is, setting by setting: under setting [1], -3.1%; under setting [2], -16.1%.

As to `C=CCc1ccccc1OCC(O)CNC(C)C` (configuration not stated), under “at 57.5 µM (top of the series)”, the activity change, negative = inhibition was 0.138% (inactive). Further, the max response under setting [1] was found to be 11.7% and the max response under setting [2] came out at 12.4%.
